Data as given in PubChem BioAssay (NCI).
The panel holds about 83,000 compounds, 20% with a hit somewhere; the sample as a whole holds those more often.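 Plates (96-well) were seeded with cells, treated with compound at one concentration, and incubated for 48 hours before percent growth was determined.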 Unmarked numbers belong to inactive results. Calls of active or inactive are those of the source. Rule for the calls: active = growth percent below 10; inactive = the rest.

How the values were obtained:
Assay in all cases: NCI-60 one-dose screen, 48 h (100 = growth as untreated, 0 = no growth, -100 = all killed)
Settings in all cases: 10 µM unless noted
DU-145 prostate = tested on: DU-145 prostate
K-562 leukemia = tested on: K-562 leukemia
MALME-3M melanoma = tested on: MALME-3M melanoma
MDA-MB-231 breast = tested on: MDA-MB-231 breast
RXF 393 renal = tested on: RXF 393 renal
SF-268 CNS = tested on: SF-268 CNS
SF-295 CNS = tested on: SF-295 CNS
SF-539 CNS = tested on: SF-539 CNS
UACC-257 melanoma = tested on: UACC-257 melanoma
M14 melanoma = tested on: M14 melanoma

| SMILES | growth (DU-145 prostate) | growth (K-562 leukemia) | growth (MALME-3M melanoma) | growth (MDA-MB-231 breast) | growth (RXF 393 renal) | growth (SF-268 CNS) | growth (SF-295 CNS) | growth (SF-539 CNS) | growth (UACC-257 melanoma) | growth (M14 melanoma) |
| --- | --- | --- | --- | --- | --- | --- | --- | --- | --- | --- |
| CCS(=O)(=O)c1ncnc2nc[nH]c12 | 112% | 101% | 106% | 111% | 113% | 104% | 99.8% | 95.1% | 93.1% | 88.1% |
| COc1cc2cc(Oc3ccc(NC(=O)Nc4ccc(F)c(C(F)(F)F)c4)cc3)c(C)nc2cc1OCCN1CCOCC1 | 23.3% | 9.96% (active) | 22.7% | 39.6% | 40.3% | 32.1% | 0.809% (active) | 45.1% | 12% | 16.7% |
| COC(=O)c1ccc2[nH]c(O)c(C(=Nc3ccc(N(C)C(=O)CN4CCN(C)CC4)cc3)c3ccccc3)c2c1 | 21.5% | 9.67% (active) | -6.01% (active) | 22.6% | -39.3% (active) | 27.7% | 27.3% | -25.5% (active) | 35.4% | 11.2% |
| C(=N/Nc1ncnc2nc[nH]c12)/c1ccccn1 | 32.1% | 24.8% | 46.4% | 53.7% | 66.8% | 26.6% | 20.1% | 20.6% | 51.5% | 14.2% |
| CC(=O)OC[C@H]1OC(Sc2sc(C(=O)c3ccc(C)cc3)c(N)c2-c2nc3ccccc3s2)[C@H](OC(C)=O)[C@@H](OC(C)=O)[C@@H]1OC(C)=O (stereo not given in full) | 42.1% | 68.4% | 43.9% | 30% | 53.5% | 71% | 73.6% | 28.2% | 79.3% | 65.7% |
| COc1ccc(/C=C/c2c(C(=O)/C=C/c3ccc(C(F)(F)F)cc3)c(C)nc3ccccc23)cc1 | -81% (active) | 8.15% (active) | -46.7% (active) | -20.2% (active) | -83.9% (active) | 14.6% | -49.3% (active) | -76.2% (active) | -38% (active) | -15% (active) |
| CCCCn1c(=O)c(-c2cc(-c3ccc(Cl)cc3)nc(-c3ccc(Cl)cc3)c2)cc2cc(Cl)ccc21 | 112% | 102% | 104% | 84.6% | 118% | 98.4% | 103% | 103% | 96.1% | 101% |
| COc1ccc(C(Cc2ccccc2)NCCN2CCOCC2)cc1 (stereo not given) | 110% | 101% | 86.8% | 110% | 104% | 98% | 99.4% | 99.6% | 109% | 90.6% |
| COc1ccc2c(c1OC)C(=O)O[C@H]2[C@H]1c2c(cc3c(c2OC)OCO3)CCN1C | 117% | 66.4% | 92.2% | 104% | 108% | 110% | 94.1% | 98.9% | 95.2% | 94.8% |
| C#Cc1cccc(NC(=O)Nc2ccccc2NC(=O)CCl)c1 | 6.7% [8.25 µM] (active) | 9.69% [8.25 µM] (active) | -19.1% [8.25 µM] (active) | -71.7% [8.25 µM] (active) | -81.1% [8.25 µM] (active) | -17.4% [8.25 µM] (active) | 38.7% [8.25 µM] | -70.8% [8.25 µM] (active) | -12.6% [8.25 µM] (active) | -22.2% [8.25 µM] (active) |
| S=C(c1cccs1)N1CCN(c2cccc(Cl)c2)CC1 | 98.3% | 93.5% | 80.9% | 92.5% | 100% | 104% | 111% | 99.8% | 105% | 99.4% |
| O=C(Nc1ccc(Cl)cc1F)c1ccccc1O | 43.1% | 29.5% | -6.47% (active) | 39.1% | 42.5% | 43.1% | 69.7% | 48.9% | 14.1% | 46.4% |
| c1ccc2c(-c3nc(-c4c[nH]c5ccncc45)cs3)c[nH]c2c1 | 44.5% | -32% (active) | -48.8% (active) | 12.7% | 74.9% | 68.5% | 50.2% | 53% | 96.1% | -69.7% (active) |
| CCCCCCn1c(-c2ccc(C(=O)O/N=C(\N)c3ccc4ccccc4c3)cc2)nc(-c2ccccc2)c1-c1ccccc1 | 53.9% | -8.77% (active) | 71.5% | 64.4% | 35.1% | 51.3% | 70.1% | 48.8% | 82.2% | 72.7% |
| COc1nc2ccc(C)cc2cc1-c1nc2c(cnn2-c2ccccc2)c(=O)[nH]1 | 97.2% | 34.8% | 126% | 103% | 89.4% | 93.8% | 90.9% | 99.9% | 86.4% | 71% |
| Clc1ccc(C(/C=C/c2sc(Cl)nc2Cl)=N/Nc2cc(Cl)cc(Cl)c2)cc1 | 112% | 94.6% | 103% | 103% | 110% | 99.4% | 104% | 106% | 99.1% | 107% |
| COc1ccc2c(c1)c(-c1ccc(-c3cn(C)c4ccc(OC)cc34)o1)cn2C | 107% | 2.25% (active) | 80.6% | 69.1% | 66.8% | 71.8% | 62.2% | 18% | 90% | 71.2% |
| COc1ccc(C2NC(=O)C(C#N)c3c2sc2c(F)cccc32)c(OC)c1 (stereo not given) | 90.5% | 23.9% | 39.8% | 72.7% | 9.65% (active) | 52.1% | 27.7% | 8.87% (active) | 68.3% | 37.8% |
| CN1CCN(Cc2ccc(NC(=O)c3cncc(C#Cc4cnccc4C#N)c3)cc2C(F)(F)F)CC1 | 65.3% | 8.21% (active) | 17.2% | 68.6% | 76.6% | 89.9% | 96.3% | 42% | 41.1% | 25.4% |
| CCOC(=O)c1c(C)nc2c(c1N)CC(=O)N2Cc1ccc(F)cc1 | 100% | 93.3% | 116% | 97.9% | 101% | 96.4% | 95.3% | 92.9% | 96% | 94.8% |
